Among the data in PubChem BioAssay (NCI) are growth values, retold here.

The panel holds about 83,000 compounds, 20% with a hit somewhere; the sample as a whole holds those more often.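 Single-concentration screen, 48 h exposure, 96-well plates. Endpoint: percent growth. Below 10 = active.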 Values without a mark were called inactive. Calls of active or inactive are those of the source.

This assay concerns MDA-MB-468 breast. In words: NCI-60 one-dose screen, 48 h (100 = growth as untreated, 0 = no growth, -100 = all killed). As to conditions: 10 µM unless noted.
As for `O=C(N/N=C/c1ccccc1O)c1ccncc1`, the growth is 61%.

As for `COc1cc2cc(Oc3ccc(NC(=O)c4cccc(C(F)(F)F)c4)cc3)c(C)nc2cc1OC`, the growth is 9.35% (active).

`CC(C)c1nc(N(C)S(C)(=O)=O)nc(-c2ccc(F)cc2)c1/C=C/C(=O)C[C@@H](O)CC(=O)O`: the growth was 113%.

Turning to `O=C1CCC(C(=O)NCCNCCNC(=O)C2CCC(=O)N2)N1` (stereo not given), the growth was 89.7%.

Take `Cc1ccc(-n2nnnc2N)c(C)c1`: the growth was 115%.

In the case of `CN1CCN(CCOc2ccc(-c3cnc4c(-c5cccc(F)c5)cnn4c3)cc2)CC1`, the growth is 65.4%.

As for `COc1cc(NC(=O)CCl)ccc(=O)c1`, the growth was 75.6%.

Take `CC(C)(C)CC(C)(C)n1nnnc1C(Nc1ccccc1)c1cc2cccc3ccc4cccc1c4c32` (stereo not given): the growth was 86.5%.

In the case of `O=C1/C(=C/C(Cl)=C/c2ccccc2)SC(=S)N1CCc1ccc(O)cc1`, the growth is -36.2% (active).

For the compound `O=C(C(=O)N1CCCCC1)c1ccc(OC2OC(CO)C(O)C(O)C2O)cc1` (stereo not given), the growth was 100%.

As for `Cc1ccsc1C(=O)CC(=O)C(F)(F)C(F)(F)C(F)(F)F`, the growth is 112%.

Turning to `C[C@]12CC[C@H]3[C@@H](CC=C4C[C@@H](O)CC[C@@]43C)[C@@H]1CC[C@@H]2[C@](C)(O)CCc1cccnc1`, the growth was 25.3%.

Turning to `COc1ccc(N=c2nc3sc4cc(Cl)ccc4n3c(N)c2C#N)cc1`, the growth was -7.79% (active).

As to `O=C1Nc2ccccc2SC1c1ccccc1Cl` (stereo not given), the growth is 29.9%.

In the case of `Cc1c2ccncc2c(C)c2c1c1cc(CO)ccc1n2C`, the growth is -46.1% (active).

Consider `Nc1ccc(Nc2nccc(-c3ccc4ccccc4c3)n2)cc1`, for which the growth is -10.6% (active).

In the case of `C[C@]12C[C@@H](c3ccoc3)OC(=O)[C@@H]1CC[C@]1(C)[C@@H]2CC[C@@H](O)[C@]1(C)O`, the growth is 88.3%.

For `COc1ccc(Nc2ccc3ccccc3c2)cc1`, the growth is -2.03% (active).

As to `COc1cc(NC(=O)Nc2cccc(-c3cc(=O)c4c(OC)c(OC)c(OC)cc4o3)c2)cc(OC)c1OC`, the growth is 40.4%.

Consider `c1ccc(CCCCc2ccc3ccccc3n2)cc1`, for which the growth was 111%.

Consider `Cc1nn(-c2ccccc2)c(Cl)c1/C=C(/NC(=O)c1ccccc1)c1nc2ccccc2[nH]1`, for which the growth was 113%.

As for `COc1ccc(NCc2cn(-c3ccc(C(=O)O)cc3)nc2-c2cc(C(F)(F)F)cc(C(F)(F)F)c2)cc1`, the growth is 112%.

Turning to `C#C[C@]1(O)CC[C@H]2[C@@H]3CC=C4c5sc(NCc6ccccc6)nc5CC[C@]4(C)[C@H]3CC[C@@]21C`, the growth was 45.4%.

For `CCOC(=O)C1C(=O)C=C(c2cc(OC)c(OC)c(OC)c2)CC1c1sc(N(C)Cc2ccccc2)nc1Cl` (stereo not given), the growth was 71.2%.

As for `CCCS(=O)(=O)c1nc(NC2CC2)cc(-c2ccc3c(ccn3C3CC(C)(C)NC(C)(C)C3)c2)n1`, the growth is -72.4% (active).

As to `COc1ccc(-c2nc(N3CCN(C(=O)C4CCCCC4)CC3)c3c4c(sc3n2)CCCC4)cc1`, the growth is -17.4% (active).

Take `COc1cc(OC)cc(C2CC(=O)Nc3c2c(C)nn3-c2nc3ccccc3[nH]2)c1` (stereo not given): the growth is 46.6%.

Turning to `O=C(Nc1ccc(Cl)cc1)Nc1ccc(Nc2nncc3ccccc23)cc1`, the growth was 0.165% (active).

For the compound `CCOC(=O)CC(=O)OC`, the growth was 102%.

`COc1ccc2c(c1)c(-c1nn3cc(-c4ccncc4)nc3s1)cn2C`: the growth was 79.3%.

On to `COC(=O)c1ccccc1Cl`, for which the growth is 109%.

`CC(C)CCC[C@@H](C)[C@H]1CC[C@H]2[C@@H]3CC[C@H]4C/C(=N/O)CC[C@]4(C)[C@H]3CC[C@]12C`: the growth was 99%.

As to `Cn1c2ccccc2c2c3[nH][nH]c(=O)c3c3c4ccccc4[nH]c3c21`, the growth was 49.5%.

As for `Cn1ccnc1C(=O)/C=C/c1ccc(CC(=O)Nc2ccc(C(F)(F)F)cc2)cc1`, the growth is -6.59% (active).

As for `OC1CC2c3ccccc3C1c1ccccc12` (stereo not given), the growth is 111%.

Turning to `CCN1C(=S)N(c2ccccc2)C2NC(=S)N(/N=C/C=C/c3ccccc3OC)C21` (stereo not given), the growth is 6.55% (active).

Turning to `N#CC(=C1C=CC(=NO)C=C1)c1ccccc1`, the growth is 13.8%.

For the compound `C=C(C)[C@@H]1C[C@@H]2Cc3cc(F)ccc3N1O2`, the growth is 104%.

As for `CC(C)[N+](C)(CCOC(COc1ccccc1)COc1ccccc1)C(C)C`, the growth was 12.8%.

As to `FC(F)(F)c1[nH]ncc1-c1nc2ccc3[nH]ncc3c2c2c1CCCC2`, the growth is 19.7%.
